An excerpt weighted towards active compounds, which were near 1.1% of everything screened.
TrxR1 substrate: substrates of rat thioredoxin reductase 1; AID 588456; O89049; Potency, µM (doses to about 114 µM), inactives show at the top dose activity change, negative = substrate turnover; purified TrxR1 substrate turnover, NADPH consumption readout; actives 0.01% (n = 390,000); note: potency is the fitted concentration of half-maximal effect; nearly all actives have a fitted effect of over 50% in size
Target sequence (O89049 whole entry, looked up): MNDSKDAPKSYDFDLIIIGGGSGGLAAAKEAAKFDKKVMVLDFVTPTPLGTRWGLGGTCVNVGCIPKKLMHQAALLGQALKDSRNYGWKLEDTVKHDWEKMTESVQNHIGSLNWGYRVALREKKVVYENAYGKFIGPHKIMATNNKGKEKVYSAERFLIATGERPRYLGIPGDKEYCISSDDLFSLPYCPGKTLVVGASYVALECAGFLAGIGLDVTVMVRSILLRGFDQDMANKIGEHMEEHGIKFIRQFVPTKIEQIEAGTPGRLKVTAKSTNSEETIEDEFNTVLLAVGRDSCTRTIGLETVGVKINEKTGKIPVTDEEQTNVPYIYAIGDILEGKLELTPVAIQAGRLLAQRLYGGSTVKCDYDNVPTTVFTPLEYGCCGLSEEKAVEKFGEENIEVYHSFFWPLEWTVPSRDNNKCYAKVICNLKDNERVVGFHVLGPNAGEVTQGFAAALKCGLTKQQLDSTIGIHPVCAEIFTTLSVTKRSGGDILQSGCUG
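Rat TrxR1, dispensed at 90 nM, was prereduced with 400 uM NADPH (final) for 5 min at ~22 deg C, then incubated with compound 15 min before 400 uM selenite. A first-read NADPH fluorescence drop versus no-compound background flagged substrates.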
rTrxR1 inhibitor: blocks rat thioredoxin reductase 1; O89049; recombinant rTrxR1, NADPH fluorescence consumption, selenite substrate; Potency, µM (titrated, usually from 114 µM), for the others: top-dose activity change, negative = inhibition, hits mostly inhibitors; actives 1% (n = 390,000); AID 588453; note: potency is the fitted concentration of half-maximal effect; nearly all actives have a fitted effect of over 65% in size
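Rat TrxR1 (90 nM in the dispensed reagent) was pre-reduced with 400 uM NADPH for 5 min at room temperature, then incubated with compound for 15 min. After 400 uM selenite was added, NADPH fluorescence (Ex 340/Em 450 nm) was followed for 8 min.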
GALK inh: inhibitors of human galactokinase. P51570. Purified GALK, Kinase-Glo residual ATP luminescence. Potency, µM (titrated, usually from 57.5 µM), for inactives: top-dose activity change, negative = inhibition, hits mostly inhibitors. actives 0.007% (n = 270,000). AID 1868; note: potency is the fitted concentration of half-maximal effect
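5 nM enzyme, 35 uM ATP, 100 uM galactose, 20 mM HEPES pH8.0, 5 mM MgCl2; 1 h RT; residual ATP by Kinase-Glo Plus luminescence, qHTS format.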
PI4K2A inh: PI4K2A (human) kinase inhibition; Q9BTU6; purified PI4K2A, ADP-Glo luminescence, 1 h; hits give low values; activity change, negative = inhibition, % at 76.9 µM; actives 0.13% (n = 420,000); in the data active = activity change below about -50%; inconclusive = mostly about -30% to -49%;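 note: -100% = wells without enzyme as full effect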
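In this quantitative HTS, ADP production by PI4K2A was quantified luminescently after 1 h at ambient temperature; 100 microM adenosine served as plate-quality control.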
An asterisk follows results filed as active; u = inconclusive; x = not tested or not shown; [ ] = dose if it differs, or a comment. Unless noted, calls come from the whole dose curve; as a rule, active = well fitted curve in the direction sought with a large enough effect; inconclusive = small, poorly fitted or top-dose-only effect, or another doubt; inactive = no such curve, though single readings can be large; an effect the other way counts as inactive or inconclusive. Unless noted, % is set by controls: 0 for no effect and ±100 for the full control effect.

SMILES	TrxR1 substrate	rTrxR1 inhibitor	GALK inh	PI4K2A inh
CN1CCc2cccc3c2[C@H]1Cc1ccc(O)c(O)c1-3	10%	22µM*	0%	-2
COP(=O)(OC)c1ccc(NCc2cc(O)ccc2O)cc1	-5%	79µM*	x	-11
CCS(=O)(=O)c1ncc(Cl)c(C(=O)N(Cc2ccccc2)Cc2ccco2)n1	12%	2.8µM*	x	4
COCC1CCN(Cc2c(C(=O)N3CCc4ccccc4C3)nc3ccc(Cl)cn23)C1 (stereo not given)	5%	16µM*	-3%	-11
CC(C)(C)c1ccc(-c2nnc(SCC(=O)Nc3ccc(S(=O)(=O)Nc4nccs4)cc3)n2-c2ccc(Cl)cc2)cc1	x	x	x	-2
O=C(/C=C/c1ccccc1)N(Cc1cccc(Cl)c1)C1CCS(=O)(=O)C1 (stereo not given)	-20%[11.4 µM]	23%[11.4 µM]	-2%	-13
O=C(/C=C/c1cc(Br)ccc1O)c1ccco1	-7%	35µM*	-6%	1
Cc1ccccc1-c1nc(-c2ccccn2)no1	9%[57.1 µM]	22%[57.1 µM]	14%	-51*
CO[C@@]1(NC(=O)CSC[C@@H](N)C(=O)O)C(=O)N2C(C(=O)O)=C(CSc3nnnn3C)CS[C@@H]21	x	x	x	3
C/C(CCc1oc2ccc(Cl)cc2c1-c1ccc(C)o1)=N\O	-5%	10µM*	-2%	9
CC(c1ccccc1)C1C(C#N)=C(N)OC2=C1C(=O)CC(C)(C)C2 (stereo not given)	4%	3%	2%	6
CS(=O)(=O)n1nc(OC(=O)c2cccc3ccccc23)cc1N	-5%	56µM*	-3%	47
CCOc1ccc(-c2cn3ccccc3n2)cc1	44%[57.1 µM]	-1%[57.1 µM]	14%	-52*
CCOc1ccc(S(=O)(=O)Nc2ccccc2C(=O)N2CCOCC2)cc1	3%	19%	1%	5
Nc1ccc(-c2nc3c(Cl)c(N)ccc3[nH]2)cc1	985%	79µM*	0%	-3
O=C(CCCSc1ccccc1)Nc1nc(-c2ccco2)c(-c2ccco2)s1	-2%	u	0%	-24
O=c1[nH]c2cc3c(cc2cc1CN(Cc1ccccc1)Cc1nnnn1Cc1ccco1)OCCO3	22%	18µM*	0%	-10
CCOc1ccc(C2C(C(=O)c3ccc(C)o3)=C(O)C(=O)N2CCN2CCOCC2)cc1OC (stereo not given)	-7%	56µM*	1%	1
CCCOc1ccc(CNC(=O)CN2C(=O)c3cccnc3Oc3ccc(C)cc32)cc1	0%	7%	x	1
O=C(CCCOc1ccccc1)Nc1nc2ccccc2[nH]1	-1%	18%[57.1 µM]	1%	1
O=C(CN1CCN(c2ccc([N+](=O)[O-])cc2)CC1)c1ccccc1	9%[57.1 µM]	u	5%	14
COc1ccc(NC(=O)/C(Cl)=C(/Cl)S(=O)(=O)Cc2ccc(C)cc2)cn1	11%[57.1 µM]	2.2µM*	0%	4
Cc1ccccc1NC(=S)NC(=O)/C=C/c1ccco1	5%	16µM*	5%	-25
Cc1ccc(NC(=O)Cn2c(=O)n(CCC(=O)NCc3ccccc3Cl)c(=O)c3ccccc32)c(C)c1	1%	14%	x	1
CC(=O)N(CC(O)CO)c1c(I)c(C(=O)NCCO)c(I)c(C(=O)NCC(O)CO)c1I (stereo not given)	x	x	x	1
SMILES	TrxR1 substrate	rTrxR1 inhibitor	GALK inh	PI4K2A inh
C=CCNC(=O)c1ccc(-c2ccc([N+](=O)[O-])cc2)o1	-10%[57.1 µM]	10µM*	0%	2
CC1(C)CC(=O)N(CC(=O)N2CCN(c3cccc(C(F)(F)F)c3)CC2)c2ccccc2S1(=O)=O	x	x	x	-3
CC(C)OC(=O)CC(=O)c1sc2nc3c(cc2c1N)CN(C)CC3	-1%[57.1 µM]	20µM*	4%	-25
O=C1COc2ccc(C(=O)COC(=O)c3ccc(Cl)cc3[N+](=O)[O-])cc2N1	-3%	-26%	x	-1
COc1cc(OC)c(NC(=O)NC(C)c2c(-n3cccc3)sc(C)c2C)cc1Cl (stereo not given)	-12%	-2%	x	-1
O=C(NC(=S)NNS(=O)(=O)c1ccccc1)c1cccnc1	-4%[57.1 µM]	25µM*	-1%	-5
CCO[C@@H]1O[C@H](C(COCc2ccccc2)OCc2ccccc2)[C@H](OCc2ccccc2)[C@H]1O (stereo not given in full)	x	x	x	0
COc1ccc(-c2nc3n(n2)C(=O)CC(c2ccco2)S3)cc1 (stereo not given)	3%	14µM*	-3%	-6
COc1ccc(C(=O)CCN2CCC(C)CC2)cc1	0%	0.71µM*	-1%	17
O=C(COc1ccc2c(c1)CCC2)Nc1ccccn1	2%	5%	x	-62*
Cc1cc(Cn2cnc3c2C[C@@H](C(=O)O)N(C(=O)C(c2ccccc2)c2ccccc2)C3)ccc1N	7%[57.1 µM]	13%[57.1 µM]	x	-5
O=C(Nc1ccc(-n2nncc2-c2ccco2)cc1)c1cc2ccccc2oc1=O	5%[57.1 µM]	-17%[57.1 µM]	-1%	u
CCN(CC)CCN(C(=O)CCS(=O)(=O)c1ccccc1)c1nc2cc(C)cc(C)c2s1	12%	14µM*	0%	-1
